According to PubChem BioAssay AID1159580 (chemical genetic matrix, 2015):
Several values for one entry are separate records, joined by “and”; a condition that tells them apart may be missing. Equal entries are not always repeated. Out of some 5,500 compounds screened, about 2,000 (36%) were called active. Another 18% or so got no clear call; they are omitted. No stated cut-off is given here; in the data, active means normalized growth mostly below about 0.91 (no sharp cut-off); inconclusive means no clear call, values can overlap the other calls; inactive means mostly above about 0.92. Some of the results follow.

Experiment: chemical genetic growth profiling, strain panel (AID 1159580);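 further: tested at 20 µM; growth read once vehicle control cultures reached saturation at 30 °C; 1 = growth at the plate median or of vehicle wells; lower values mean less growth of the strain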
Conditions: S. cerevisiae deletion strains, growth OD

Measured: normalized growth

C=CCc1cc(OC)c2c(c1OC)OCO2
inactive: locus YAL013W, strain DEP1, hits give low values 0.971 | locus YAL021C, strain ccr4, hits give low values 1 | locus YAL026C, strain drs2, hits give low values 0.955 | locus YAL030W, strain snc1, hits give low values 0.95 | locus YBL061C, strain skt5, hits give low values 0.926 | locus YBR009C, strain hhf1, hits give low values 0.938 | locus YBR021W, strain FUR4, hits give low values 0.934 | locus YBR229C, strain ROT2, hits give low values 0.996 | locus YBR231C, strain swc5, hits give low values 0.982 | locus YBR279W, strain paf1, hits give low values 0.966 | locus YCL011C, strain gbp2, hits give low values 0.937 | locus YCL016C, strain dcc1, hits give low values 0.937 | locus YCL029C, strain bik1, hits give low values 0.945 | locus YCL061C, strain MRC1, hits give low values 0.944 | locus YCL069W, strain vba3, hits give low values 0.969 | locus YCR088W, strain abp1, hits give low values 0.954 | locus YDL005C, strain med2, hits give low values 0.992 | locus YDL035C, strain GPR1, hits give low values 0.968 | locus YDL074C, strain BRE1, hits give low values 0.91 | locus YDL101C, strain DUN1, hits give low values 0.995 | locus YDL134C, strain PPH21, hits give low values 0.982 | locus YDL185W, strain tfp1, hits give low values 0.968 | locus YDL192W, strain arf1, hits give low values 0.956 | locus YDR001C, strain nth1, hits give low values 0.93 | locus YDR069C, strain doa4, hits give low values 1.06 | locus YDR137W, strain rgp1, hits give low values 0.955 | locus YDR150W, strain NUM1, hits give low values 0.979 | locus YDR162C, strain NBP2, hits give low values 0.951 | locus YDR297W, strain sur2, hits give low values 0.94 | locus YDR318W, strain mcm21, hits give low values 0.947 | locus YDR334W, strain swr1, hits give low values 1.02 | locus YDR335W, strain msn5, hits give low values 0.982 | locus YDR388W, hits give low values 0.947 | locus YDR502C, strain sam2, hits give low values 0.929 | locus YEL003W, strain gim4, hits give low values 0.955 | locus YEL037C, strain rad23, hits give low values 0.987 | locus YEL061C, strain CIN8 (second series), hits give low values 0.946 | locus YEL061C, strain CIN8, hits give low values 0.966 | locus YER015W, strain faa2, hits give low values 0.955 | locus YER016W, strain bim1, hits give low values 0.938 | locus YER110C, hits give low values 0.929 | locus YER155C, strain BEM2, hits give low values 0.96 | locus YER167W, strain BCK2, hits give low values 0.938 | locus YFR010W, strain ubp6, hits give low values 1.06 | locus YGL078C, strain dbp3, hits give low values 0.959 | locus YGL086W, strain mad1, hits give low values 0.962 | locus YGL173C, strain kem1, hits give low values 0.909 | locus YGL248W, strain PDE1, hits give low values 0.983 | locus YGL253W, strain hxk2, hits give low values 0.945 | locus YGR078C, strain PAC10, hits give low values 0.903 | locus YGR135W, strain pre9, hits give low values 0.948 | locus YGR229C, strain SMI1, hits give low values 0.932 | locus YGR252W, strain gcn5, hits give low values 0.969 | locus YHR027C, strain rpn1, hits give low values 0.947 | locus YHR030C, strain SLT2, hits give low values 0.963 and 0.999 | locus YHR079C, strain IRE1 (second series), hits give low values 0.932 | locus YHR079C, strain IRE1, hits give low values 0.995 | locus YHR094C, strain hxt1, hits give low values 0.935 | locus YHR129C, strain ARP1, hits give low values 0.955 | locus YHR200W, strain rpn10, hits give low values 0.969 | locus YIL066C, strain RNR3, hits give low values 0.979 | locus YIL073C, strain SPO22, hits give low values 1.07 | locus YIL125W, strain kgd1, hits give low values 0.934 | locus YIR030C, strain dcg1, hits give low values 0.933 | locus YJL092W, strain hpr5, hits give low values 0.922 | locus YJL095W, strain BCK1, hits give low values 0.868 and 0.994 | locus YJL115W, strain asf1, hits give low values 0.978 | locus YJL129C, strain trk1, hits give low values 0.942 | locus YJL134W, strain LCB3, hits give low values 0.973 | locus YJL154C, strain vps35, hits give low values 0.989 | locus YJL164C, strain tpk1, hits give low values 0.939 | locus YJL166W, strain qcr8, hits give low values 0.934 | locus YJL168C, strain set2, hits give low values 0.94 | locus YJL187C, strain SWE1 (second series), hits give low values 0.985 | locus YJL187C, strain SWE1, hits give low values 0.945 | locus YJR043C, strain POL32, hits give low values 1.05 | locus YJR066W, strain TOR1, hits give low values 0.95
active: locus YBR023C, strain chs3, hits give low values 0.902 | locus YBR171W, strain sec66, hits give low values 0.874 | locus YDL040C, strain nat1, hits give low values 0.924 | locus YDR101C, strain arx1, hits give low values 0.908 | locus YDR159W, strain sac3, hits give low values 0.797 | locus YDR195W, strain ref2 1.22 [resistant] | locus YDR392W, strain spt3, hits give low values 0.378 | locus YER111C, strain swi4, hits give low values 0.898 | locus YER155C, strain BEM2 (second series), hits give low values 0.462 | locus YGL167C, strain pmr1, hits give low values 0.908 | locus YGL227W, strain vid30, hits give low values 0.882 | locus YGL240W, strain doc1, hits give low values 0.839 | locus YHR013C, strain ard1, hits give low values 1.32 [resistant] | locus YHR142W, strain chs7, hits give low values 0.723 | locus YJL095W, strain BCK1 (second series), hits give low values 0.879
